Screening data (PubChem BioAssay)
RGS12 GoLoco inh: inhibitors of human Gai1-RGS12 GoLoco interaction (red fluorophore); Potency, µM (doses to about 61.6 µM), without a hit: at the highest dose activity, negative = inhibition, actives largely listed as inhibitors; Gai1:RGS12 GoLoco peptide FP, rhodamine, 10 min; 0.44% of 230,000 active; AID 880; active = well fitted inhibition curve with a large enough effect, not every such curve was filed as active; inactive = no such curve, though single readings can be large or run the other way; note: potency is the fitted concentration of half-maximal effect; % is set by controls: 0 for no effect and ±100 for the full control effect; nearly all actives have a fitted effect of over 30% in size
TexasRed fluor: Texas Red fluorescence interference in TRb-SRC2 counter-screen; TRb/SRC2 Texas Red total fluorescence interference; Potency, µM (top dose mostly 106 µM), without a hit: at the highest dose fluorescence change, negative = quenching; 0.29% of 280,000 active; AID 1479; active = well fitted curve in either direction with a large enough effect; inconclusive = small, poorly fitted or top-dose-only effect; note: potency is the fitted concentration of half-maximal effect; % is set by controls: 0 for no effect and ±100 for the full control effect
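Human TRβ ligand-binding domain (0.6 uM) and Texas Red SRC2 peptide (20 nM) in Tris buffer with 1 uM T3 and 5% DMSO were incubated with pinned compound for 5 hr at ambient temperature. Total fluorescence was computed as S + 2P (555/632 nm).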
CXXC DNA block: MLL CXXC-DNA interaction inhibition | MLL-CXXC / FITC-HOXA9 DNA fluorescence polarization | Potency, µM (top dose mostly 115 µM), inactives show at the top dose activity change, negative = inhibition, actives largely listed as inhibitors | 0.037% of 290,000 active; active = well fitted inhibition curve with a large enough effect in the polarisation, with a control signal flat, not every such curve was filed as active; inconclusive = small, poorly fitted or top-dose-only effect, or effect the other way, or a change in a side signal; inactive = no such curve, though single readings can be large or run the other way; the % refers to the polarisation; note: potency is the fitted concentration of half-maximal effect
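Steps: dispense CXXC domain solution (7 uM) → pin compounds or unlabeled HOX-A9 DNA control → 5 min ambient → add FLSN-HOX-A9 solution (50 nM) → spin → 30 min ambient → fluorescence polarization. Tris pH 7.5/NaCl/DTT/BSA buffer.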
Menin MLL FP FL: displaces fluorescein MLL peptide from human menin; Fluorescence polarization, fluorescein-MLL peptide displacement from menin; FP activity change, % at 61.4 µM; 290,000 tested, under 10 active; AID 1766; active = well fitted curve in the direction sought with a large enough effect in the polarisation, not every such curve was filed as active; inconclusive = small, poorly fitted or top-dose-only effect, or effect the other way, or a change in a side signal; inactive = no such curve, though single readings can be large or run the other way; the % refers to the polarisation; note: % of control where 0% means no effect
TRb-SRC2 inh: disrupts binding of human TR beta to SRC2; Potency, µM (titrated, usually from 106 µM), for inactives: at the top dose activity change, negative = inhibition, actives largely listed as inhibitors; TRbeta-SRC2 peptide binding, fluorescence polarization; receptor liganded with 1 µM T3; 0.065% of 280,000 active; active = well fitted inhibition curve with a large enough effect; inconclusive = small, poorly fitted or top-dose-only effect, or effect the other way;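 note: potency is the fitted concentration of half-maximal effect; plate controls were bound peptide for no effect and peptide without receptor for full effect; nearly all actives have a fitted effect of over 50% in size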
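Quantitative HTS by FP: 0.6 uM TRb LBD, 20 nM labeled SRC2 20-mer, 1 uM T3, 5% DMSO; 5 hr ambient incubation; % activity per concentration and potencies from concentration series.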
Menin MLL FP TR: menin-MLL binding inhibition, Texas Red mutant peptide | 0.23% of 270,000 active | Menin + Texas Red MLL mutant peptide, fluorescence polarization | Potency, µM (titrated, usually from 61.6 µM), for the others: at the top dose FP activity change, negative = inhibition, hits mostly inhibitors | O00255 | AID 1768; active = well fitted inhibition curve with a large enough effect in the polarisation, with a control signal flat, not every such curve was filed as active; inconclusive = small, poorly fitted or top-dose-only effect, or effect the other way, or a change in a side signal; inactive = no such curve, though single readings can be large or run the other way; the % refers to the polarisation; note: potency is the fitted concentration of half-maximal effect; % of control where 0% means no effect
Numbers without * were called inactive; u = inconclusive; x = no result shown; [ ] = another dose, or the depositor's remark. A selection: hits, their analogues and other compounds. The true share with any hit is near 0.5%.

SMILES	RGS12 GoLoco inh	TexasRed fluor	CXXC DNA block	Menin MLL FP FL	TRb-SRC2 inh	Menin MLL FP TR
O=C(C1=C(O)C(=O)N(c2nccs2)C1c1ccccc1)c1cc2ccccc2o1 (stereo not drawn)	20µM*	3.8%	u	u	2.0%	x
COC1=CC(=O)C(C(=O)c2ccccc2)=CC1=O	6.31µM*	-7.4%	x	u	u	u
CC(Sc1nc(=O)cc(N)n1CCc1ccccc1)C(=O)Nc1ccc(Cl)cc1 (stereo not drawn)	x	2.3%	x	x	7.9%	x
O=C1C=CC2=C3c4cc(O)c(O)cc4C[C@]3(O)COC2=C1	0.251µM*	8.7%	x	u	-7.3%	u
O=C(O)CN(CCCN(CC(=O)O)CC(=O)O)CC(=O)O	x	-0.8%[201 µM]	x	x	0.8%[201 µM]	x
COc1nc(-c2ccccc2)ccc1-c1noc(-c2ccco2)n1	3.55µM*	2.9%	4.5%	6.5	-4.2%	42.2%
CCn1c(C)nc2cc(-c3nc4n(n3)Cc3ccccc3-4)ccc21	30.7%	0.1%	-9.2%	0.7	-5.3%	28.2µM*
CCn1c(=O)c2ccccc2n(Cc2cccc(C)c2)c1=O	x	x	-7.5%	0.9	x	5.7%
NC(N)=NCC1COc2ccccc2O1 (stereo not drawn)	x	-0.7%	2.9%	1.8	7.5%	-12.5%
CCn1c(C)[n+](CCCS(=O)(=O)[O-])c2cc(Cl)c(Cl)cc21	3.98µM*	-0.5%	0.1%	4.6	-4.7%	15.7%
O=C(Nc1ccc(Br)cc1)N1CCC(CN2CCCC2)CC1	x	44.7µM*[quencher]	x	x	u	x
O=C(COC(=O)c1ccccc1NS(=O)(=O)c1cccs1)NC1CCCCC1	-11.1%	112µM*[quencher]	-7.5%	-5.6	-17.9%[53 µM]	-7.6%
CCOc1c(Cl)cc(Cl)cc1CNCCSc1nnnn1C	x	8.91µM*[quencher]	x	x	-7.9%	x
Cc1ccccc1-c1nc(CS(=O)(=O)CC(=O)Nc2cccc(C(F)(F)F)c2)c(C)o1	x	-4.5%	x	x	0.0%	x
COc1ccc2[nH]c(-c3ccc(F)cc3F)cc(=O)c2c1	0.9%[88.7 µM]	3.9%	x	0.7[94.6 µM]	0.3%	-0.2%[94.6 µM]
CCOC(=O)[C@H](CCc1ccccc1)N[C@@H](C)C(=O)N1[C@H](C(=O)O)C[C@H]2CCC[C@@H]21	8.91µM*	-1.2%	-0.8%	u	4.1%	9.3%[24.8 µM]
CCOC(=O)Cc1ccc(NC(=O)N2CCC(CN3CCCCCC3)CC2)cc1	x	-13.5%	x	x	1.9%	x
COC(=O)c1ccccc1	7.5%	-1.0%	x	x	-2.1%	x
CCOc1cc(/C=C2\C(=O)NN(c3ccccc3)C2=O)cc([N+](=O)[O-])c1O	-10.4%	-4.9%	u	-6.5	-5.2%	u
Cc1cc(C=C2C(=O)c3ccccc3C2=O)c(C)n1C	-7.9%	-0.4%	-1.1%	-5.8	8.8%	18.7%
CCOC(=O)C(CCc1ccccc1)NC(C)C(=O)N1C(C(=O)O)CC2CCCC21 (stereo not drawn)	4.9%	0.4%	x	2.4	-1.9%	-14.7%
CCOc1ccccc1NC(=O)c1c(NCc2sccc2C)sc2c1CCC(C)C2 (stereo not drawn)	x	0.141µM*[quencher]	x	x	u	x
Cn1nnnc1SCCNCc1ccccc1OCc1ccccc1F	x	10µM*[quencher]	x	x	-4.5%	x
COc1cccc(-c2cc(C(F)(F)F)nc(-n3cccn3)n2)c1	2.7%	0.3%	-8.2%	0.8	8.8%	-3.0%
CC1=C(C(=O)OCc2ccc(C)cc2)C(c2ccccc2C(F)(F)F)CC(=O)N1 (stereo not drawn)	x	-0.1%	x	x	1.4%	x
CCOc1ccccc1NC(=O)c1c(NCc2sccc2C)sc2c1CCCCC2	x	1.3%	x	x	-2.6%	x
CC(=O)OCC[n+]1c(C)n(-c2ccccc2)c2ccc(Cl)cc21	8.91µM*	1.2%	27.7%	-1.0	-2.1%	9.0%
Fc1ccc(-c2noc3ncnc(N4CCCCC4)c23)cc1	x	89.1µM*[quencher]	x	x	-23.6%	x
